Several values for one entry are separate records, joined by “and”; a condition that tells them apart may be missing. Equal entries are not always repeated. Records with an inconclusive call do not appear. Activity calls are given as the source filed them. Calls come from the whole dose curve; as a rule, active = well fitted cell-killing curve with a large enough effect in the repeat runs; inconclusive = weak or mixed curves, or effect the other way; inactive = flat fitted curve, though single readings scatter.
Test: qHTS RealTime-Glo MT Cell Viability Assay in HEK293 cells - 16 hour (AID 1224872); note: nearly all actives have a fitted effect of over 50% in size; for activity change, negative = cytotoxicity: top concentration of the series differs between compounds
Details: RealTime-Glo luminescence; series mostly up to 76.8 µM; activity change, negative = cytotoxicity: at the top concentration
Description: National Center for Advancing Translational Sciences [NCATS]
NIH Chemical Genomics Center [NCGC]
U.S. Environmental Protection Agency [EPA]
National Institutes of Environmental Health Sciences [NIEHS]
National Toxicology Program [NTP]
U.S. Food and Drug Administration [FDA]
Measure of cell viability is critical in the cell-base assay. Analysis of cell viability is necessary for the characterization of cell responses to cytotoxic drugs and environmental stress. A RealTime-Glo MT Cell Viability Assay to monitor cell viability in real time of continues cell culture during 40 hours of compound treatment was used to screen Tox21 10K library compounds in Hek293 cells. The RealTime-Glo MT Cell Viability Assay is a nonlytic, homogeneous, bioluminescent method to measure cell viability in real time using a simple, plate-based method. The assay involves adding NanoLuc luciferase and a cell-permeant prosubstrate to cells in culture. Viable cells reduce the proprietary prosubstrate to generate a substrate for NanoLuc luciferase. This substrate diffuses from cells into the surrounding culture medium, where it is rapidly used by the NanoLuc Enzyme to produce a luminescent signal. The signal correlates with the number of viable cells, making the assay well suited for cytotoxicity studies.
Tox21 Assay Protocol Summary:
The mixture of Hek293 cell suspension and reagents were dispensed at 600cells/6 ul/well in 1536-well tissue culture treated black solid bottom plates using a Multidrop dispenser. After the assay plates were incubated at a 37 C/5% CO2 incubator for 5 hours, 23 nL of compounds dissolved in DMSO, positive and negative controls was transferred to the assay plate by a pintool work station. The plates were incubated at 37 C for 40 hours. The luminescence intensity were measured at 0h, 8h, 16h, 24h, 32h and 40h time points using ViewLux plate reader during compound treatment.
% is set by controls: 0 for no effect and ±100 for the full control effect; potency is the fitted concentration of half-maximal effect.

**Q.** Which “activity change, negative = cytotoxicity” value does the source give for `COc1ccc2[nH]cc(CCN(C(C)C)C(C)C)c2c1` here?
**A.** Its value is -11.3% (inactive).

**Q.** Which “activity change, negative = cytotoxicity” value does the source give for `O=[N+]([O-])c1ccccc1-c1ccccc1` here?
**A.** Its value is -0.84% (inactive).

**Q.** With `CCC[CH2][Sn]([CH2]CCC)([CH2]CCC)[O][Sn]([CH2]CCC)([CH2]CCC)[CH2]CCC` as the compound, how does the Potency read?
**A.** Its Potency is 0.214 µM (active).

**Q.** With `CCCCn1cc[n+](C)c1.[Cl][Fe-]([Cl])([Cl])[Cl]` as the compound, how does the “activity change, negative = cytotoxicity” value read?
**A.** Its value is 0.57% (inactive).

**Q.** For `CCN(CC)C(=S)S`, which “activity change, negative = cytotoxicity” value is on record?
**A.** Its value is -23.1% (inactive).

**Q.** With `CC(=O)[O][Pb]([c]1ccccc1)([c]1ccccc1)[c]1ccccc1` as the compound, how does the Potency read?
**A.** Its Potency is 0.49 µM (active).

**Q.** Which “activity change, negative = cytotoxicity” value does the source give for `O=P(Cl)(Cl)Cl` here?
**A.** The value was 6.4% (inactive).

**Q.** With `CCOP(=S)(OCC)SC(CCl)N1C(=O)c2ccccc2C1=O` (stereo not given) as the compound, how does the “activity change, negative = cytotoxicity” value read?
**A.** Its value is -2.95% (inactive).

**Q.** For `CNC(=O)O/N=C(\C)C(C)S(C)(=O)=O` (stereo not given), which “activity change, negative = cytotoxicity” value is on record?
**A.** Its value is 1.1% [at 725 µM] (inactive).

**Q.** With `CN=C=O` as the compound, how does the “activity change, negative = cytotoxicity” value read?
**A.** The value was 6.01% (inactive).

**Q.** Which “activity change, negative = cytotoxicity” value does the source give for `CN1C2CCC(C)(C)C1CC(OC(=O)C(O)(c1cccs1)c1cccs1)C2` (stereo not given) here?
**A.** The value was -24.1% [at 35.3 µM] (inactive).

**Q.** For `CC(Cl)CCl` (stereo not given), which “activity change, negative = cytotoxicity” value is on record?
**A.** The value was -8.42% (inactive).

**Q.** Which “activity change, negative = cytotoxicity” value does the source give for `COCCC#N` here?
**A.** Its value is 9.09% (inactive).

**Q.** With `O=C(O)[C@H](O)[C@@H](O)C(=O)O` as the compound, how does the “activity change, negative = cytotoxicity” value read?
**A.** Its value is 2.7% (inactive).

**Q.** With `CN1CCc2cc3c(cc2C1O)OCO3` (stereo not given) as the compound, how does the “activity change, negative = cytotoxicity” value read?
**A.** Its value is 0.789% (inactive).

**Q.** With `O.O.O.O.O.O.O=S(=O)([O-])[O-].[Ni+2]` as the compound, how does the “activity change, negative = cytotoxicity” value read?
**A.** The value was -23.7% [at 35.3 µM] (inactive).

**Q.** With `CC(Cc1ccccc1)N(C)Cc1ccco1` (stereo not given) as the compound, how does the “activity change, negative = cytotoxicity” value read?
**A.** Its value is 2.83% [at 35.3 µM] (inactive).

**Q.** Which Potency does the source give for `CN(C)c1ccc(N)cc1` here?
**A.** Its Potency is 42.6 µM (active).

**Q.** With `CC(C)C(Br)C(=O)NC(N)=O` (stereo not given) as the compound, how does the “activity change, negative = cytotoxicity” value read?
**A.** The value was 12.2% [at 35.3 µM] (inactive).

**Q.** Which Potency does the source give for `Oc1ccc2[nH]cc(CCCCN3CC=C(c4ccccc4)CC3)c2c1` here?
**A.** Its Potency is 9.52 µM (active).

**Q.** Which “activity change, negative = cytotoxicity” value does the source give for `CC(=O)[O-].CC(=O)[O-].O.O.[Zn+2]` here?
**A.** The value was -1.54% (inactive).

**Q.** For `[Cl][Hg][c]1ccccc1`, which Potency is on record?
**A.** Its Potency is 1.38 µM (active).

**Q.** Which Potency does the source give for `C[C@H]1[C@H](c2ccc(Cl)cc2)SC(=O)N1C(=O)NC1CCCCC1` here?
**A.** The Potency was 38.9 µM (active).

**Q.** With `O=C(N[C@H]1N=C(c2ccccc2F)c2cccc3c2N(CC3)C1=O)c1cc2ccccc2[nH]1` as the compound, how does the “activity change, negative = cytotoxicity” value read?
**A.** Its value is -0.636% [at 35.3 µM] (inactive).

**Q.** For `CSSC`, which “activity change, negative = cytotoxicity” value is on record?
**A.** Its value is -19.7% (inactive).

**Q.** For `O=S1OCC2C(CO1)C1(Cl)C(Cl)=C(Cl)C2(Cl)C1(Cl)Cl` (stereo not given), which Potency is on record?
**A.** The Potency was 19.5 µM (active) and 38.9 µM (active).

**Q.** With `CC(Cc1ccc(OCC(=O)O)cc1)NCC(O)c1csc(C(F)(F)F)n1` (stereo not given) as the compound, how does the “activity change, negative = cytotoxicity” value read?
**A.** The value was 2.12% (inactive).

**Q.** Which “activity change, negative = cytotoxicity” value does the source give for `CCCCN(CCCC)C(=S)[S-].CCCCN(CCCC)C(=S)[S-].[Ni+2]` here?
**A.** Its value is -6.29% [at 35.3 µM] (inactive).

**Q.** Which Potency does the source give for `CC(O)C(=O)[O][Hg][c]1ccccc1` (stereo not given) here?
**A.** Its Potency is 1.1 µM (active).

**Q.** Which Potency does the source give for `CCCCCCCCCCCCCCn1cc[n+](C)c1` here?
**A.** The Potency was 55 µM (active) and 24.3 µM (active).

**Q.** Which “activity change, negative = cytotoxicity” value does the source give for `C1=CCC=C1` here?
**A.** Its value is 12.8% (inactive).

**Q.** Which Potency does the source give for `CC(=O)[O][Sn]([c]1ccccc1)([c]1ccccc1)[c]1ccccc1` here?
**A.** Its Potency is 0.049 µM (active).

**Q.** Which “activity change, negative = cytotoxicity” value does the source give for `CN1[C@@H]2CC[C@H]1CC(O)C2` (stereo not given in full) here?
**A.** The value was 15.9% (inactive).

**Q.** For `O=[N+]([O-])c1cccc2cccc([N+](=O)[O-])c12`, which “activity change, negative = cytotoxicity” value is on record?
**A.** The value was -5.8% (inactive).

**Q.** With `ClC1=C(Cl)[C@]2(Cl)[C@H]3[C@H]([C@@H]4C=C[C@H]3C4)[C@@]1(Cl)C2(Cl)Cl` as the compound, how does the Potency read?
**A.** Its Potency is 43.6 µM (active) and 38.9 µM (active).

**Q.** For `CCOC(=O)Cc1ccccc1`, which “activity change, negative = cytotoxicity” value is on record?
**A.** Its value is 2.17% (inactive).

**Q.** Which “activity change, negative = cytotoxicity” value does the source give for `CCNS(=O)(=O)C(F)(F)C(F)(F)C(F)(F)C(F)(F)C(F)(F)C(F)(F)C(F)(F)C(F)(F)F` here?
**A.** Its value is 10.4% (inactive).

**Q.** With `COc1nc(C)nc(NC(=O)NS(=O)(=O)c2ccccc2Cl)n1` as the compound, how does the “activity change, negative = cytotoxicity” value read?
**A.** The value was 0.736% (inactive).

**Q.** For `CCC(C)Br` (stereo not given), which “activity change, negative = cytotoxicity” value is on record?
**A.** Its value is -5.46% (inactive).

**Q.** For `Fc1ccc(C(OCCN2CCN(CCCc3ccccc3)CC2)c2ccc(F)cc2)cc1`, which Potency is on record?
**A.** The Potency was 8.49 µM (active).
